The list is not random: actives were taken first. Their share in the collection is about 3.2%.
FMDV inh = blocks foot and mouth disease virus; 1.2% of 410,000 active; Potency, µM (titrated, usually from 57.9 µM), hits mostly inhibitors; AID 1159524; FMDV antiviral cell-based qHTS; calls by dose curve; tested in HEK293T cells; note: read-out not given here; nearly all actives have a fitted effect of over 45% in size
Vaccinia mCherry = vaccinia inhibition (mCherry reporter); Vaccinia virus mCherry reporter infection, fluorescence; Potency, µM (titrated, usually from 36.5 µM), actives largely listed as inhibitors; 0.63% of 310,000 active; AID 720579; calls by dose curve; tested in A549 cells; note: nearly all actives have a fitted effect of over 35% in size
Vaccinia Venus = vaccinia inhibition (Venus reporter). Vaccinia virus Venus reporter expression, fluorescence. 0.46% of 330,000 active. Potency, µM (series often up to 36.5 µM), hits mostly inhibitors; calls by dose curve; tested in A549 cells; note: nearly all actives have a fitted effect of over 30% in size
Marburg entry inh = inhibitors of Marburg virus binding or cell entry; Marburg virus pseudotyped entry inhibition, cell reporter; Potency, µM (titrated, usually from 37.8 µM), usual class: inhibitors; 1.8% of 300,000 active; AID 540276; calls by dose curve; tested in HEK293 cells
Lassa entry inh = Lassa virus entry inhibition; Lassa virus pseudotype entry inhibition, cell reporter; Potency, µM (doses to about 37.9 µM), usual class: inhibitors; 1.2% of 300,000 active; calls by dose curve; tested in HEK293 cells; note: nearly all actives have a fitted effect of over 50% in size
A number is an active result; . = inactive; ? = inconclusive; / = no result given; ! = not active in a repeat.

SMILES	FMDV inh	Vaccinia mCherry	Vaccinia Venus	Marburg entry inh	Lassa entry inh
CCCN(CC(=O)Nc1ccccc1OC)Cc1c(O)ccc2ccccc12	.	.	.	.	.
COCCN=c1scc(-c2cccs2)n1/N=C/c1ccc(O)c(O)c1O	.	11.2µM	?	/	/
CCc1nnc(SCc2nc(-c3ccccc3)oc2C)c2cc3sccc3n12	.	.	.	/	.
CSc1cccc(NC(=S)N2CCC(N(C)C3CCCC3)CC2)c1	.	.	.	.	?
COC(=O)c1ccc(S(=O)(=O)N2CCc3ccccc32)cc1	.	.	.	2.5µM	?
Cc1cccc(CN2CCc3nnc(C(C)NC(=O)C4CCOCC4)n3CC2)c1 (stereo not given)	.	.	.	/	/
O=C(/C=C/c1ccc(OCCCF)cc1)Nc1ccnc(-c2cccnc2)n1	.	.	.	?	.
COc1ccc(C)cc1Nc1n[n+](-c2ccccc2)c(-c2c(Cl)cccc2Cl)s1	.	?	10µM	/	/
Cc1ccc(-c2nnc(-c3ccccc3)c(-c3ccccc3)n2)cc1	.	.	.	.	.
Cc1ccc2c(c1)/C(=C/c1ccccc1)C(=O)N2	.	.	.	?	10µM
COc1ccc(C(=O)/C=C/c2ccc(OC)c(Cn3nnc4ccccc43)c2)cc1	13µM	13µM	?	?	?
CC(C)=CCc1c(O)cc2oc3c(CC=C(C)C)c(O)c(O)c(CC=C(C)C)c3c(=O)c2c1O	22.4µM	?	?	/	/
Cc1ccc(C(=O)c2c3ccc([N+](=O)[O-])cc3[n+]([O-])n2CCCN)cc1	.	?	14µM	/	/
CC1=CC(C)CC(C)OC(=O)CC(c2ccc(O)cc2)NC(=O)C(Cc2c(Br)[nH]c3ccccc23)N(C)C(=O)C(C)NC(=O)C(C)C1 (stereo not given)	.	31.6µM	35.5µM	0.316µM	0.398µM
Cn1c2ccccc2c2cc(/C=N/NC(=O)c3cc(O)cc(O)c3)ccc21	.	.	.	?	.
O=C(Nc1ccc2c(c1)OCO2)c1cc(-c2ccc(Cl)cc2)on1	.	.	.	.	.
CN(C)CCNc1nc2sc3c(c2c(=O)n1-c1ccccc1)CCCCC3	.	.	.	?	.
Nc1nc(N)c(-c2cccc(C(F)(F)F)c2)c(Cc2cccc(C(F)(F)F)c2)n1	.	4.5µM	4µM	?	?
COc1cccc(/C=N/NC(=O)c2cc3cc([N+](=O)[O-])ccc3s2)c1O	.	5µM	?	1.8µM	?
COc1cccc(N(C(=O)c2snc(C(N)=O)c2N)C(C(=O)NCC2CCCO2)c2cccs2)c1 (stereo not given)	.	?	.	?	.
CN(C)CCOC1c2ccccc2CSc2ccccc21 (stereo not given)	.	.	.	?	.
COCCCNC1=C(Cl)C(=O)c2ccccc2C1=O	.	?	.	.	.
CCOC(=O)c1cccc(NC(=O)CCc2c(C)nn(-c3ccc(N4CCOCC4)nn3)c2C)c1	.	.	.	/	.
O=C(Nc1nc2cc3c(cc2s1)OCCO3)c1ccco1	?	?	?	0.79µM	0.79µM
CCS(=O)(=O)c1ncc(Cl)c(C(=O)Nc2ccc(S(=O)(=O)N(C)c3ccccc3)cc2)n1	22µM	.	14µM!	11µM	?
SMILES	FMDV inh	Vaccinia mCherry	Vaccinia Venus	Marburg entry inh	Lassa entry inh
COc1ccc(/C=C/C(=O)c2ccccc2O)cc1CN1CCOCC1	?	/	.	11µM	?
CC(=O)c1ccccc1OCC(O)CNC1CCCC1 (stereo not given)	.	/	/	/	/
Cc1ccc(NC(=O)c2cc(-c3ccccc3)nn2-c2ccccc2)cc1	.	.	.	?	?
CNc1ccccc(C(=O)/C=C/c2ccccc2OC)c1=O	?	.	?	11µM	?
COc1ccc(O)c(/C=N/NC(=O)c2cccc(N3CCCC3=O)c2)c1	.	2.5µM	.	?	?
CN(C)c1ccc(CNC(=O)c2cc(S(=O)(=O)N3CCOCC3)cn2C)cc1	.	.	.	/	/
Cc1nc2ccccc2n1CCCOc1ccccc1	.	.	?	?	?
Cc1ncc2c(c1CNC(=O)c1ccccc1F)CCN(C(=O)c1ccccc1-n1cccn1)C2	.	.	.	/	/
CC1Cc2ccccc2N1C(=O)CSc1nc2c(c(=O)n(C)c(=O)n2C)n1Cc1ccccc1 (stereo not given)	.	.	.	?	?
C=CCn1c(SCC(=O)c2cccs2)nc2sc(C)cc2c1=O	32µM	.	.	.	?
CCCn1c(-c2nonc2N)nc2ccccc21	.	.	.	.	.
Nc1cc(C(=O)OCC(=O)NCCNC(=O)COC(=O)c2ccc(Cl)c(N)c2)ccc1Cl	?	.	.	.	.
CC1(C)COC(/C=C/c2cccc([N+](=O)[O-])c2)=N1	25µM	11µM	?	?	?
